{
  "source": "PubChem BioAssay (NCATS)",
  "key": {"[1]": {"target": "Cytochrome P450 2C19 (Homo sapiens) (UniProt P33261)", "sequence (P33261 whole entry, looked up)": "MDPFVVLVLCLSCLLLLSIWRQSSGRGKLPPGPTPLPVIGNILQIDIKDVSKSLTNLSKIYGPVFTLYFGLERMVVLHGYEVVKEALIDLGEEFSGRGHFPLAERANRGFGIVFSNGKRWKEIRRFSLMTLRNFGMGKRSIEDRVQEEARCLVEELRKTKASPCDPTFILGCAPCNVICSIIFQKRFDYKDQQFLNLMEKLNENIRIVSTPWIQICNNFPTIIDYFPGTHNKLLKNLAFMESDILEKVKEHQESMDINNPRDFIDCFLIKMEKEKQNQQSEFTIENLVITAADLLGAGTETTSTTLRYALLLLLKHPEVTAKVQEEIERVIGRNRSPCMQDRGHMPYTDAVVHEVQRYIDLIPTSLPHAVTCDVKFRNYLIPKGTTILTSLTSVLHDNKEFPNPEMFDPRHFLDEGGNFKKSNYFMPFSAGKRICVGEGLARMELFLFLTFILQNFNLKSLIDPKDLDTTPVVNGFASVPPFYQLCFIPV", "experiment": "qHTS Assay for Inhibitors and Substrates of Cytochrome P450 2C19 (AID 899); further: nearly all actives have a fitted effect of over 60% in size; further: potency means the concentration at half of the fitted maximal effect", "how_it_was_run": "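NADPH-dependent conversion of Luciferin-H EGE (10uM, at KM) by 5nM enzyme in 50mM KPO4, 60 min at 37C following 10 min compound preincubation. Stopped with luciferin detection buffer; luminescence read after 20 min.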"}, "[2]": {"experiment": "Confirmation and Secondary Assay for Modulators of Hemoglobin Beta Chain Splicing at IVS2 654 locus (AID 910);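 further: per-well total GFP intensity by laser scanning cytometry after 2-day treatment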", "how_it_was_run": "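HeLa cells stably carrying EGFP interrupted by mutant beta-globin IVS2-654 intron (CMV-driven) were treated with compound for 2 days at 37C; corrected splicing was scored as total peak GFP intensity per well (488 nm excitation, 500-520 nm emission).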"}, "[3]": {"experiment": "Confirmation and Secondary Assay for Modulators of Hemoglobin Beta Chain Splicing at IVS2 705 locus (AID 930); further: series mostly up to about 46 µM", "how_it_was_run": "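First, HeLa EGFP-705 cells are seeded at 500/well in Optimem with 2% FCS and left overnight. Next, compound or DMSO is added for 2 days. Finally wells are laser-scanned and total peak GFP intensity scored.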"}, "[4]": {"target": "Pyruvate kinase (Leishmania mexicana) (UniProt Q27686)", "sequence (Q27686 2-499 E452W)": "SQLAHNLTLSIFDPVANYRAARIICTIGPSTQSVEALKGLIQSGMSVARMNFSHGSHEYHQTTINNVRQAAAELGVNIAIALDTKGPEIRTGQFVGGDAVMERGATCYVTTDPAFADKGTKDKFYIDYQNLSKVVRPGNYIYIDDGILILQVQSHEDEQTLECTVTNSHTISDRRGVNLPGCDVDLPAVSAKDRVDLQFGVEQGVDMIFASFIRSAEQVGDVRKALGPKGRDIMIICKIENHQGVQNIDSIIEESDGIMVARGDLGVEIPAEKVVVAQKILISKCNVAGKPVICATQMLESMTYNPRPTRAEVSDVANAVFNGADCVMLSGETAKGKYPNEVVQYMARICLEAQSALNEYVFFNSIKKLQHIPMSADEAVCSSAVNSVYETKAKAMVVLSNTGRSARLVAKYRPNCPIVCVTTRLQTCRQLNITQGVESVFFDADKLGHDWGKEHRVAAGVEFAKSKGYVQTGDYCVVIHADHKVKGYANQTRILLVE", "experiment": "qHTS Validation Assay for Inhibitors of Leishmania Mexicana Pyruvate Kinase (AID 945)", "how_it_was_run": "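qHTS eight-point titrations against 0.2 nM LmPYK (E451W) in imidazole buffer pH 7.2 with 0.5 mM PEP, 0.1 mM ADP; 1 h, room temperature. Readout: PKLight luminescence, normalized to neutral DMSO wells.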"}, "[5]": {"target": "Pyruvate kinase PKM (Homo sapiens) (UniProt P14618)", "sequence (P14618 whole entry, looked up)": "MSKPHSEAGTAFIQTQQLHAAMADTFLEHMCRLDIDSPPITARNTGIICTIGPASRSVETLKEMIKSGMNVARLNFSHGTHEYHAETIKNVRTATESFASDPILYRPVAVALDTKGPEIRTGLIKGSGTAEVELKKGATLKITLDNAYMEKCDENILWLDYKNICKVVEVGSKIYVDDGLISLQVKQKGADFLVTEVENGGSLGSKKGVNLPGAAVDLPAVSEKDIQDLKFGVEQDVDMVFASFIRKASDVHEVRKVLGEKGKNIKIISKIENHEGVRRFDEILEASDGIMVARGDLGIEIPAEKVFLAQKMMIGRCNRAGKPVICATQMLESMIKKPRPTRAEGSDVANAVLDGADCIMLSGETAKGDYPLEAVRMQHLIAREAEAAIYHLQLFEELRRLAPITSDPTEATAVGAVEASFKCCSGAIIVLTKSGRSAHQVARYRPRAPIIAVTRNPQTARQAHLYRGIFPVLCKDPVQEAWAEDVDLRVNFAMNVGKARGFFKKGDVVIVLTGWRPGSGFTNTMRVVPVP", "experiment": "qHTS Assay for Activators of Human Muscle Pyruvate Kinase (AID 954; active means well fitted curve in the direction sought with a large enough effect, not every such curve was filed as active)", "how_it_was_run": "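Reaction: 0.1 nM purified PKM2 with 0.5 mM phosphoenolpyruvate and 0.1 mM ADP, room temperature, 1 h. Readout: luciferase-based ATP luminescence after stop reagent. Activators judged against a 0.3 nM enzyme column.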"}, "[6]": {"experiment": "qHTS Assay for Identification of Small Molecule Agonists for Hypoxia Response Element Signaling Pathway (AID 914; active means well fitted activation curve with a large enough effect in the signal ratio, with a control signal flat, not every such curve was filed as active; the % refers to the signal ratio)", "conditions": "ME-180 HRE-bla reporter, beta-lactamase ratio, CoCl2, 17 h; hits give high values", "how_it_was_run": "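Positive modulation of EC50 CoCl2-induced hypoxia response element signaling is measured in ME-180 cells with a beta-lactamase reporter. Compounds are titrated, incubation runs 17 hours, and %Activity derives from the blue/green ratio.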"}},
  "note": "Values without a mark were called inactive. Records with an inconclusive call do not appear. A call without a number means that no potency is given here. The source made the active and inactive calls. Unless noted, the call rests on the fitted dose curve; in most records, active means well fitted curve in the direction sought with a large enough effect; inconclusive means small, poorly fitted or top-dose-only effect, or another doubt; inactive means no such curve, though single readings can be large; an effect the other way counts as inactive or inconclusive.",
  "data": [
    {"smiles": "C[C@@H]1CN(CCCn2c3ccccc3c3ccccc32)C[C@H](C)N1", "values": [
      {"measurement": "Potency", "setting": "[1]", "value": "3.16 µM (active)"}
    ]},
    {"smiles": "CN(C(=O)CN(CCO)CC(=O)N(C)C(C)(C)Cc1ccccc1)C(C)(C)Cc1ccccc1", "values": [
      {"measurement": "outcome", "setting": "[2]", "value": "inactive"},
      {"measurement": "outcome", "setting": "[3]", "value": "inactive"}
    ]},
    {"smiles": "CCCCCCCCCCCCCCCCOP(=O)([O-])OCC[N+](C)(C)C", "values": [
      {"measurement": "outcome", "setting": "[2]", "value": "inactive"},
      {"measurement": "outcome", "setting": "[3]", "value": "inactive"}
    ]},
    {"smiles": "O=C(OCC(O)CO)c1ccccc1Nc1ccnc2cc(Cl)ccc12", "note": "(configuration not stated)", "values": [
      {"measurement": "outcome", "setting": "[2]", "value": "inactive"},
      {"measurement": "outcome", "setting": "[3]", "value": "inactive"}
    ]},
    {"smiles": "CCCCC1=NC2(CCCC2)C(=O)N1Cc1ccc(-c2ccccc2-c2nn[nH]n2)cc1", "values": [
      {"measurement": "outcome", "setting": "[2]", "value": "inactive"},
      {"measurement": "outcome", "setting": "[3]", "value": "inactive"}
    ]},
    {"smiles": "CCCn1c(=O)[nH]c(=O)c2[nH]cnc21", "values": [
      {"measurement": "Potency", "setting": "[1]", "value": "inactive"},
      {"measurement": "outcome", "setting": "[4]", "value": "inactive"},
      {"measurement": "outcome", "setting": "[5]", "value": "inactive"}
    ]},
    {"smiles": "CCN1CCN(c2cc3c(cc2F)c(=O)c(C(=O)O)cn3C2CC2)CC1", "values": [
      {"measurement": "outcome", "setting": "[2]", "value": "inactive"},
      {"measurement": "outcome", "setting": "[3]", "value": "inactive"}
    ]},
    {"smiles": "CC(Cc1cccc(C(F)(F)F)c1)NCCOC(=O)c1ccccc1", "note": "(configuration not stated)", "values": [
      {"measurement": "outcome", "setting": "[2]", "value": "inactive"},
      {"measurement": "outcome", "setting": "[3]", "value": "inactive"}
    ]},
    {"smiles": "O=C1c2ccccc2C(=O)C1c1ccccc1", "values": [
      {"measurement": "outcome", "setting": "[2]", "value": "inactive"},
      {"measurement": "outcome", "setting": "[3]", "value": "inactive"}
    ]},
    {"smiles": "COc1c(C)c2c(c(O)c1C/C=C(\\C)CCC(=O)O)C(=O)OC2", "values": [
      {"measurement": "Potency", "setting": "[1]", "value": "inactive"},
      {"measurement": "outcome", "setting": "[2]", "value": "inactive"},
      {"measurement": "outcome", "setting": "[3]", "value": "inactive"}
    ]},
    {"smiles": "O=C(COc1ccc(Cl)cc1)N1CCN(Cc2ccc3c(c2)OCO3)CC1", "values": [
      {"measurement": "Potency", "setting": "[1]", "value": "5.01 µM (active)"},
      {"measurement": "outcome", "setting": "[3]", "value": "inactive"}
    ]},
    {"smiles": "CC(=O)N(O)CCCCCNC(=O)CCC(=O)N(O)CCCCCNC(=O)CCC(=O)N(O)CCCCCN", "values": [
      {"measurement": "outcome", "setting": "[2]", "value": "inactive"},
      {"measurement": "outcome", "setting": "[3]", "value": "inactive"}
    ]},
    {"smiles": "CC(C)(C)CC(C)(C)c1ccc(O)c(Cc2ccc(Cl)cc2Cl)c1", "values": [
      {"measurement": "outcome", "setting": "[2]", "value": "inactive"},
      {"measurement": "outcome", "setting": "[3]", "value": "inactive"}
    ]},
    {"smiles": "CN1CCC(=C2c3ccccc3Sc3ccccc32)CC1", "values": [
      {"measurement": "outcome", "setting": "[2]", "value": "inactive"},
      {"measurement": "outcome", "setting": "[3]", "value": "inactive"}
    ]},
    {"smiles": "Cc1c(N(C)CS(=O)(=O)O)c(=O)n(-c2ccccc2)n1C", "values": [
      {"measurement": "outcome", "setting": "[2]", "value": "inactive"},
      {"measurement": "activation", "setting": "[6]", "value": -4.84, "unit": "%"},
      {"measurement": "outcome", "setting": "[3]", "value": "inactive"}
    ]}
  ]
}
